# Experimental data as given in the supplement of paper PMC10600219.
# Counter-ions that a name gives are not always drawn. The full ranking holds about 2,800 compounds; the median of “cell viability relative to vehicle” is about 0.98, and the lowest 2% start at about 0.45. This is one part of a sample in which the lowest values are shown more often than they occur.
# Tested on: NCI-H2228 alectinib-DTP
# Experiment: cell viability relative to vehicle (fraction of vehicle); NCI-H2228 is an ALK-positive lung cancer line and DTP means drug-tolerant persister; higher = less growth inhibition
# Settings: 100 nM; treatment time 6 days
# Outline: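 Parental NCI-H2228 cells and drug-tolerant persister cells (made with 1000 nM of a targeted drug for 13 days) were seeded in 384-well plates. The next day, the 3114-agent TargetMol anti-cancer compound library was added at 100 nM, with DMSO as vehicle. After 6 days, ATP was read with the CellTiter-Glo 3D Cell Viability Assay. Each value is cell viability relative to vehicle-treated cells.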
row,SMILES,cell viability
1,CCn1cc(C(=O)O)c(=O)c2c(N)c(F)c(NC3CCCCC3)cc21,1.1
2,Cc1ccc(S(=O)(=O)Cc2nc(-c3ccc(C(=O)NCc4cccnc4)cc3)oc2C)cc1,0.955
3,O=C(NCc1ccc(S(=O)(=O)c2cc(F)cc(F)c2)cc1)c1ccc2nccn2c1,0.34
4,CC1(C)CC[C@]2(C(=O)O)CCC3=C([C@@H](CCl)C[C@@H]4[C@@]5(C)C[C@H](O)[C@H](O)[C@@](C)(C(=O)O)[C@@H]5CC[C@@]34C)[C@@H]2C1 [Senegenin],0.889
5,COCc1c(-c2ccc(NC(=O)Nc3cc(C(F)(F)F)ccc3F)c(F)c2)c2c(N)ncnn2c1CN1CCOCC1,0.632
6,C[C@@H]1CC[C@@]2(NC1)O[C@H]1C[C@H]3[C@@H]4CC=C5C[C@@H](O[C@@H]6O[C@H](CO)[C@@H](O[C@@H]7O[C@@H](C)[C@H](O)[C@@H](O)[C@H]7O)[C@H](O)[C@H]6O[C@@H]6O[C@@H](C)[C@H](O)[C@@H](O)[C@H]6O)CC[C@]5(C)[C@H]4CC[C@]3(C)[C@H]1[C@@H]2C [Solamargine],1.06
7,CNC(=O)c1cccc(-c2ccc3c(N4CCOC[C@@H]4C)nc(N4CCOC[C@@H]4C)nc3n2)c1 [Vistusertib],0.594
8,COc1ccc(-c2ccc3c(N4CCOC[C@@H]4C)nc(N4CCOC[C@@H]4C)nc3n2)cc1CO,0.377
9,COc1ccc(-c2ccc3c(N4CCOCC4)nc(N4C[C@@H](C)O[C@@H](C)C4)nc3n2)cc1CO,0.765
10,COc1ccc([C@@H]2OC[C@H]3[C@@H]2CO[C@@H]3c2ccc3c(c2)OCO3)cc1OC [Fargesin],1.11
11,O=C1c2c(O)ccc(O)c2C(=O)c2c(NCCNCCO)ccc(NCCNCCO)c21 [Mitoxantrone],0.386
12,O=C1c2cccc(O)c2C(=O)c2c(O)cccc21 [Antrapurol],0.878
13,NCCNc1ccc(NCCN)c2c1C(=O)c1ccncc1C2=O [Pixantrone dimaleate],0.661
14,CC(C)=CCc1c(O)ccc(C(=O)/C=C/c2ccc(O)cc2)c1O [Isobacachalcone],1.01
15,Cc1ccc([N+](=O)[O-])cc1S(=O)(=O)N(C)/N=C/c1cnc2ccc(Br)cn12,0.172
16,Cc1ccc([N+](=O)[O-])cc1S(=O)(=O)N(C)/N=C/c1cnc2ccc(Br)cn12 [PIK-75  hydrochloride],0.201
17,CC(C)n1cnc2c(NCc3ccccc3)nc(NCCCO)nc21 [Bohemine],0.951
18,C=CCSC[C@H](N)C(=O)O [S-allyl-L-cysteine],1.06
19,CC(C)=CC[C@H](O)C1=CC(=O)c2c(O)ccc(O)c2C1=O [Alkannin],0.957

row,SMILES,cell viability
1,CC1=C(C(=O)Nc2ccc3[nH]ncc3c2)C(c2ccc(F)c(C(=O)NCc3ccccn3)c2)NC(=O)N1 (configuration not stated),1
2,Cn1c(=O)n(-c2ccc(C(C)(C)C#N)cc2)c2c3cc(-c4cnc5ccccc5c4)ccc3ncc21 [Dactolisib],0.435
3,CC(C)(C#N)c1ccc(N2C(=O)OCc3cnc4ccc(-c5cnc6ccccc6c5)cc4c32)cc1,0.925
4,CO[C@@H](C)Cn1c(=O)n(C)c2cnc3ccc(-c4cncc(C(C)(C)O)c4)cc3c21,0.513
5,O[C@@H]1[C@@H](O)[C@@H](OC/C=C/c2ccccc2)O[C@H](CO[C@@H]2OC[C@H](O)[C@H](O)[C@H]2O)[C@H]1O [Rosavin],0.944
6,C[C@@H]1CC(=O)Nc2cccc(-c3ccc4c(c3)c(-c3cnn(C)c3)nn4C)c2N1,1.01
7,O=C(Nc1nc(-c2ccc(O)c(O)c2)c(-c2ccccc2)s1)c1ccc(O)c(O)c1,1.03
8,CCCS(=O)(=O)Nc1ccc(F)c(C(=O)c2c[nH]c3ncc(-c4ccc(Cl)cc4)cc23)c1F [Vemurafenib],1.12
9,COc1ncc(-c2ccc3nccc(-c4ccnnc4)c3c2)cc1NS(=O)(=O)c1ccc(F)cc1F [Omipalisib],0.261
10,CS(=O)(=O)Nc1cc(-c2ccc3ncnc(Nc4ccc(F)c(Cl)c4)c3c2)cnc1Cl,0.997
11,Nc1ccccc1C(=O)C[C@H](N)C(=O)O [L-Kynurenine],0.987
12,N#CCC(C1CCCC1)n1cc(-c2ncnc3[nH]ccc23)cn1 (configuration not stated),1.16
13,CN1CCN(c2cc(-c3ccccc3)nc(N)n2)CC1,1.09
14,COC(=O)c1ccc([C@H]2c3[nH]c4ccccc4c3C[C@H](C(=O)OC)N2C(=O)CCl)cc1,0.0417
15,COC(=O)[C@@H]1[C@H]2C[C@H]3c4[nH]c5ccccc5c4CCN3C[C@@H]2CC[C@@H]1O [Yohimbine hydrochloride],1.22
16,CN1CC(=O)N2[C@H](c3ccc4c(c3)OCO4)c3[nH]c4ccccc4c3C[C@@H]2C1=O [Tadalafil],0.916
17,CCCNC(=O)c1cn2ncnc(Nc3cc(C(=O)NC4CC4)ccc3C)c2c1C,1.03
18,COc1ccc(-c2ccccc2)cc1NS(=O)(=O)c1cc(Cl)cc(Cl)c1O,0.883
